Results on 29 compounds are retold here after PubChem BioAssay (NCATS).

Records with an inconclusive call do not appear. A number with no mark means an inactive call. Active and inactive are the calls of the source. Calls follow the shape of the dose curve; as a rule, active = well fitted curve in the direction sought with a large enough effect; inconclusive = small, poorly fitted or top-dose-only effect, or another doubt; inactive = no such curve, though single readings can be large; an effect the other way counts as inactive or inconclusive.
Potency is read from the fitted curve at half-maximal effect.

A short description of the first test: Quantitative highthroughput screen to assess conditional lethalithy of SEM cells grown in RPMI1640 with unreated serum (RPMI+s) (AID 1963883). Also: nearly all actives have a fitted effect of over 35% in size.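 As to viability: 100% = DMSO wells and 0% = empty wells without cells.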 The following applies: SEM B-ALL cells, CellTiter-Glo viability, 48 h; series mostly up to 45.8 µM; viability: at the top concentration. Put shortly:
(§1)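 Each medium arm—HPLM with 10% dialyzed FBS, or RPMI1640 with 5 mM glucose and 10% untreated or dialyzed FBS—was screened against an 11-point, 3-fold compound titration for 48 h at 37 °C, with CellTiter-Glo luminescence as endpoint.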
Consider `CON(C)C(=O)N1N=C(c2cc(F)ccc2F)S[C@]1(CCCN)c1ccccc1`, for which the viability (usually a read-out of living cells in per cent, often relative to untreated cells) is 16.5%.

`Cc1cn2c(-c3cn[nH]c3)cnc2c(Nc2ccc(C(=O)N3CCNCC3)cc2F)n1`: the Potency is 14.8 µM (active).

On to `CC[C@H](CC[C@@H](C)[C@H]1CC[C@H]2[C@@H]3CC=C4C[C@@H](O)CC[C@]4(C)[C@@H]3CC[C@]12C)C(C)C`, for which the “viability” value is 92.5%.

Take `CC(C)N(CCCNC(=O)Nc1ccc(C(C)(C)C)cc1)C[C@H]1O[C@@H](n2cc(Br)c3c(N)ncnc32)[C@H](O)[C@H]1O`: the Potency is 20.9 µM (active).

On to `CC(C)=CCCC(C)=CCCC(C)=CCSc1ccccc1C(=O)O`, for which the Potency is 6.62 µM (active).

As for `C[C@@H](Oc1cc(-c2cnn(C3CCNCC3)c2)cnc1N)c1c(Cl)ccc(F)c1Cl`, the Potency was 9.35 µM (active).

Another test in a line: Quantitative highthroughput screen to assess conditional lethalithy of SEM cells grown in RPMI1640 with dialyzed fetal bovine serum (RPMI+ds) (AID 1963884). Also: nearly all actives have a fitted effect of over 35% in size.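 As to viability: 100% = DMSO control wells and 0% = empty wells without cells.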 Conditions: SEM B-ALL cells, RPMI+dialyzed FBS, CellTiter-Glo viability, 48 h; series mostly up to 45.8 µM; viability: at the top concentration. Put shortly: as §1
`COc1cc2c(cc1OC)[C@@H]1Cc3ccc(OC)c(OC)c3CN1CC2`: the “viability” value is 83.5%.

For `Nc1nc(F)nc2c1ncn2[C@@H]1O[C@H](COP(=O)(O)O)[C@@H](O)[C@H]1O`, the Potency was 1.87 µM (active).

Consider `CCOC(=O)N1CCN([N+]([O-])=NOc2ccc([N+](=O)[O-])cc2[N+](=O)[O-])CC1`, for which the Potency is 4.69 µM (active).

Consider `CC[C@@]1([C@@H]2O[C@@H]([C@H]3O[C@@](O)(CO)[C@H](C)C[C@H]3C)C[C@H]2C)CC[C@H]([C@]2(C)CC[C@]3(C[C@H](O)[C@@H](C)[C@@H]([C@@H](C)[C@@H](OC)[C@H](C)C(=O)O)O3)O2)O1`, for which the Potency was 1.15 µM (active).

Regarding `Fc1ccc([C@@H]2CCNC[C@H]2COc2ccc3c(c2)OCO3)cc1`, the Potency was 14.8 µM (active).

As to `C[C@]12CC[C@@H]3c4ccc(O)cc4CC[C@H]3[C@H]1CC[C@H]2O`, the Potency is 20.9 µM (active).

Take `CO[C@H]1/C=C\O[C@@]2(C)Oc3c(C)c(O)c4c(O)c(c5c(nc6cc(C)ccn65)c4c3C2=O)NC(=O)C(C)=CC=C[C@H](C)[C@H](O)[C@@H](C)[C@@H](O)[C@@H](C)[C@H](OC(C)=O)[C@H]1C`: the Potency is 14.8 µM (active).

As to `Cc1cc(=O)c2c(O)c3c(O)cc(=O)c4c3c3c(cc(O)c1c23)C(C)(C)C=4O`, the “viability” value is 86.9%.

Consider `CON(C)C(=O)N1N=C(c2cc(F)ccc2F)S[C@]1(CCCN)c1ccccc1`, for which the “viability” value was 17.4%.

As for `Cc1cn2c(-c3cn[nH]c3)cnc2c(Nc2ccc(C(=O)N3CCNCC3)cc2F)n1`, the Potency was 14.8 µM (active).

As for `CC[C@H](CC[C@@H](C)[C@H]1CC[C@H]2[C@@H]3CC=C4C[C@@H](O)CC[C@]4(C)[C@@H]3CC[C@]12C)C(C)C`, the “viability” value was 86.9%.

For `CC(C)=CCCC(C)=CCCC(C)=CCSc1ccccc1C(=O)O`, the Potency was 11.8 µM (active).

Regarding `CN1CCN(CCCN2c3ccccc3Sc3ccc(Cl)cc32)CC1`, the “viability” value was 84.2%.

For `Cc1onc(-c2ccccc2)c1C(=O)N[C@@H]1C(=O)N2[C@@H](C(=O)O)C(C)(C)S[C@@H]12`, the “viability” value was 98.7%.

The next test in a line: Cellular viability qHTS for adrenocortical cancer (ACC) cell line SW-13 (AID 1963989). Also: nearly all actives have a fitted effect of over 65% in size.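 As to activity (max response): cells grown in serum-free medium with ITS supplement; % is scaled to controls: 0 for no effect and ±100 for the full control effect.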 The following applies: SW-13 ACC cells viability, CellTiter-Glo, 48 h; activity (max response): stronger effect = lower value. Put shortly: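 SW-13 cells in ITS-supplemented serum-free DMEM were plated overnight, then exposed for 48 h at 37C to compound titrations (up to 46 uM final). Viability was read by CellTiter-Glo luminescence; four-parameter logistic fits gave IC50 and efficacy.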
In the case of `COc1cc2c3c(n(CCCn4ccnc4)c(=O)c2cc1OC)-c1cc2c(cc1C3=O)OCO2`, the Potency is 0.0316 µM (active).

As to `CCOC(=O)COc1ccc2c(C)c(CCN(CC)CC)c(=O)oc2c1Cl`, the activity (max response) was 0.298%.

As for `CC(C)n1c(/C=C/[C@@H](O)C[C@@H](O)CC(=O)O)c(-c2ccc(F)cc2)c2ccccc21`, the activity (max response) was 5.25%.

In the case of `CCCCCCCC/C=C/C(=O)O`, the activity (max response) was -1.5%.

For `Fc1ccc([C@@H]2CCNC[C@H]2COc2ccc3c(c2)OCO3)cc1`, the activity (max response) was -15.4%.

Turning to `Cc1nc(C2CCCCC2)c(-c2ccc(S(N)(=O)=O)c(F)c2)o1`, the activity (max response) is 16%.

`CS(=O)(=O)Oc1ccc2c(NC(N)=O)c(C(=O)c3ccc(Cl)cc3Cl)oc2c1`: the activity (max response) is -2.55%.

`CCOC(=O)Nc1ccc2c(c1)N(C(=O)CCN1CCOCC1)c1ccccc1S2`: the activity (max response) is -13.5%.

On to `CC(C)c1c(-c2ccccc2)nc2c(C#N)c[nH]n2c1=O`, for which the activity (max response) is -8.31%.

`CCCCCCCCCCCCCCCCCCNC(=O)OC1CCN(C(=O)OC[C@H](COC(=O)N(Cc2cccc[n+]2CC)C(=O)c2ccccc2OC)OC)CC1`: the Potency was 7.31 µM (active).

For `CCCC(C(=O)OCCN(CC)CC)(c1ccccc1)c1ccccc1`, the Potency was 20.6 µM (active).

`Cc1c(F)cc(C(=O)NC2CC2)cc1-c1c(F)cn2c(C(C)(C)C)nnc2c1F`: the activity (max response) is -10.3%.

For `CC(C)N(CCCNC(=O)Nc1ccc(C(C)(C)C)cc1)C[C@H]1O[C@@H](n2ccc3c(N)ncnc32)[C@H](O)[C@@H]1O`, the activity (max response) was -3.92%.

A short description of another test: Cellular viability qHTS for adrenocortical cancer (ACC) cell line NCI-H295R (AID 1963990). Also: nearly all actives have a fitted effect of over 60% in size.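 As to activity change, negative = viability loss: 0% = DMSO only wells and -100% = full killing with cytotoxic reference compound.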 Conditions: CellTiter-Glo ATP luminescence, 48 h; series mostly up to 46.1 µM; activity change, negative = viability loss: at the top concentration. In a few lines: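 Luminescent ATP read-out (CellTiter-Glo, 20 min RT) after 48 h drug exposure of NCI-H295R cells; a titration up to 46 uM final. Data normalized to doxorubicin (100% inhibition) and DMSO (0%); 4-parameter fit gives IC50, max response.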
As for `CS(=O)(=O)Oc1ccc2c(NC(N)=O)c(C(=O)c3ccc(Cl)cc3Cl)oc2c1`, the “activity change, negative = viability loss” value was -5.28%.

`Cc1cc(=O)c2c(O)c3c(O)cc(=O)c4c3c3c(cc(O)c1c23)C(C)(C)C=4O`: the Potency was 2.24 µM (active).

`NC(=O)c1cnc(N[C@@H]2CCCC[C@@H]2N)nc1Nc1cccc(-n2nccn2)c1`: the Potency is 25.1 µM (active).

`C[C@@H](Oc1cc(-c2cnn(C3CCNCC3)c2)cnc1N)c1c(Cl)ccc(F)c1Cl`: the Potency was 3.16 µM (active).
